From PubChem BioAssay
In the library only some 0.89% were active in any assay of this set; here they are far more common.
L3MBTL1 inh: qHTS Assay for the Inhibitors of L3MBTL1. AlphaScreen L3MBTL1–H3K9me1 peptide binding. Potency, µM (highest dose often 57.1 µM), without a hit: top-dose activity, negative = inhibition, most hits filed as inhibitors. hit rate 0.66% among 230,000; further: potency means the concentration at half of the fitted maximal effect; on the % scale 0 is the no-effect control and ±100 the full control effect; nearly all actives have a fitted effect of over 60% in size
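AlphaScreen assay: L3MBTL1 (50 nM final) was preincubated 30 min at room temperature with biotinylated H3(1-15)K9me1 peptide (75 nM final), then 30 min with library compounds; streptavidin donor and nickel chelate acceptor beads (10 ug/mL final) added, 30 min dark.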
CtBP-E1A inh: qHTS Assay for Inhibitors of the CtBP/E1A Interaction. CtBP / adenovirus E1A interaction (AlphaScreen). hit rate 0.49% among 340,000. AlphaScreen GST-E1A/His-CtBP binding, 1536-well; hits give low values. activity change, % (concentration not given with the values); in the data active means activity change below about -65%; inconclusive means mostly about -30% to -63%; further: on the % scale 0 is the no-effect control and ±100 the full control effect
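Protein mix (5X: 125 nM each GST-E1A, His-CtBP) was incubated with pinned compound 2 h at 37 deg C in dark, in 50 mM Tris pH 8.0 buffer with 300 mM NaCl. Glutathione donor and nickel acceptor beads followed; AlphaScreen signal read after 1 h.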
MBNL1 CUG block: qHTS Assay for Inhibitors of MBNL1-poly(CUG) RNA binding; Muscleblind-like protein 1 (Homo sapiens), Q9NR56; TR-FRET MBNL1-His/biotin-(CUG)12 binding, 665/545 ratio; Potency, µM (series often up to 57.5 µM), without a hit: top-dose activity change, negative = inhibition, actives largely listed as inhibitors; hit rate 0.036% among 280,000; AID 2675, 2010; active means well fitted inhibition curve with a large enough effect in the signal ratio, with a control signal flat, not every such curve was filed as active; inconclusive means small, poorly fitted or top-dose-only effect, or effect the other way, or a change in a side signal; inactive means no such curve, though single readings can be large or run the other way; the % refers to the signal ratio; further: potency means the concentration at half of the fitted maximal effect; on the % scale 0 is the no-effect control and ±100 the full control effect
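Inhibition of protein-RNA binding appears as loss of TR-FRET between terbium anti-His antibody on MBNL1-His and streptavidin-XL665 on biotin-(CUG)12. Activity is normalized to buffer-only and uninhibited-complex controls.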
CBFb RUNX1 block: qHTS Assay for Compounds Blocking the Interaction Between CBF-beta and RUNX1 for the Treatment of Acute Myeloid Leukemia. Runt-related transcription factor 1 (Homo sapiens) + Core-binding factor subunit beta …. AlphaScreen CBFb-His/RUNX1-biotin binding, biochemical. Potency, µM (top dose mostly 59.8 µM), for inactives: top-dose activity, negative = inhibition, actives largely listed as inhibitors. 230,000 tested, under 10 active. AID 1477, 2009; further: % of control where 0% means no effect
Target sequence (Q01196 whole entry, looked up): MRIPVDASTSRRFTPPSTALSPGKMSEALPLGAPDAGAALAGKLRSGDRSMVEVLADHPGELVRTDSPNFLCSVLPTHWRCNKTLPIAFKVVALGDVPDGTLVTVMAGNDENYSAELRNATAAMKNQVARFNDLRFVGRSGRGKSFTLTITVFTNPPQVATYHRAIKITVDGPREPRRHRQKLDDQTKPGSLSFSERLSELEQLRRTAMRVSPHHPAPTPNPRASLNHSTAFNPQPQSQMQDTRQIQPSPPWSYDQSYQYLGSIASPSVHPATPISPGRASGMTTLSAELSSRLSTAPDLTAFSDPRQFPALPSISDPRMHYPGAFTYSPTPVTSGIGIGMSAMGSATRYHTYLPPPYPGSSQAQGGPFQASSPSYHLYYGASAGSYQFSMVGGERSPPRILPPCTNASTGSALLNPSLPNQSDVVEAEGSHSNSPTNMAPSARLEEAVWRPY
Target sequence (Q13951 whole entry, looked up): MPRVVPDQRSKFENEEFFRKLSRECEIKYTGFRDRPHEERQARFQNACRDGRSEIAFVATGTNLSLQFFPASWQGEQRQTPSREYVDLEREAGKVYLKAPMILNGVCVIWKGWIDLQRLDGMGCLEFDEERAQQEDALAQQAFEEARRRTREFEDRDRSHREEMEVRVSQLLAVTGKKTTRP
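AlphaScreen binding: CBFb-His and RUNX1-biotin (30 nM each) preincubated 20 min, compound added for 15 min, then nickel and streptavidin beads for 90 min, all at room temperature. Disruption of the interaction by any mechanism counts as activity.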
Six1-Eya2 blk: qHTS Assay for Inhibitors of the Six1/Eya2 Interaction; Homeobox protein SIX1 (Homo sapiens) + Protein phosphatase EYA2 (Homo sapiens), …; AlphaScreen GST-Six1/His-Eya2 binding, biochemical; hits give low values; activity change, % (no concentration beside the values); hit rate 0.56% among 360,000; in the data active means activity change below about -65%; inconclusive means mostly about -30% to -63%; further: on the % scale 0 is the no-effect control and ±100 the full control effect
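GST-Six1 + His-Eya2 (5X stock: 250/500 nM); Tris pH 8.0, 300 mM NaCl, 0.05% BSA, 0.02% Tween 20; GSH donor/Ni acceptor beads; 1 h 37 °C dark; AlphaScreen readout.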
Eya2 phos inh: qHTS Assay for Inhibitors of the Phosphatase Activity of Eya2; Protein phosphatase EYA2 (Homo sapiens), O00167; recombinant Eya2, OMFP fluorescence dephosphorylation (OMFP is methylfluorescein phosphate); Potency, µM (highest dose often 76.9 µM), inactives show top-dose activity, negative = inhibition, actives largely listed as inhibitors; hit rate 0.006% among 330,000; AID 488837, 2010; further: potency means the concentration at half of the fitted maximal effect; on the % scale 0 is the no-effect control and ±100 the full control effect
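Eya2 protein (added as 0.2 uM solution) was preincubated with compound for 10 min at ambient temperature in 50 mM HEPES pH 7.5, 50 mM NaCl, 5 uM MgCl2, 0.05% BSA, 1 mM DTT. OMFP (added at 50 uM) then reacted 10 min; fluorescence read at 485/525 nm.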
* = called active by the depositor; [ ] = remark or other dose. Unless noted, the call rests on the fitted dose curve; in most records, active means well fitted curve in the direction sought with a large enough effect; inconclusive means small, poorly fitted or top-dose-only effect, or another doubt; inactive means no such curve, though single readings can be large; an effect the other way counts as inactive or inconclusive.

`O=C(NNc1ccccn1)C(=O)NNS(=O)(=O)c1ccc(F)cc1` gave L3MBTL1 inh -29.6%, CtBP-E1A inh -91.8*, MBNL1 CUG block 12.8%, CBFb RUNX1 block -16.0%, Six1-Eya2 blk -90.0* and Eya2 phos inh 4.6%.
For Cc1ccc(-c2cnn3c(N4CCOCC4)cc(C)nc23)cc1 the results were MBNL1 CUG block 5.2%, Six1-Eya2 blk 15.3 and Eya2 phos inh 6.9%.
For NC(=S)N/N=C\c1c2ccccc2cc2ccccc12 the results were L3MBTL1 inh -1.9%, CtBP-E1A inh -3.1, MBNL1 CUG block inconclusive, CBFb RUNX1 block -0.6%, Six1-Eya2 blk -10.6 and Eya2 phos inh 1.2%.
`O=C(NN=Cc1cc(Cl)ccc1[N+](=O)[O-])c1cccc2ccccc12` gave CtBP-E1A inh 0.8 and Six1-Eya2 blk -4.4.
For Cc1ccccc1/C=N/NC(=O)Cn1cnc([N+](=O)[O-])n1 the results were CtBP-E1A inh 1.3, MBNL1 CUG block inconclusive, CBFb RUNX1 block 0.8%, Six1-Eya2 blk -0.4 and Eya2 phos inh -1.1%.
O=C1c2ccccc2C(=O)c2c(NCc3cccnc3)cccc21 was read as L3MBTL1 inh -20.9%, CtBP-E1A inh -8.2, MBNL1 CUG block inconclusive, CBFb RUNX1 block 4.6%, Six1-Eya2 blk inconclusive and Eya2 phos inh -3.2%.
For COc1ccc(S(=O)(=O)N2CCC(C(=O)N[C@@H](C)C(=O)NCc3ccccc3OC)CC2)cc1 the results were CtBP-E1A inh 0.6, MBNL1 CUG block -5.4%, Six1-Eya2 blk 2.4 and Eya2 phos inh 2.1%.
CN=c1scc(-c2ccccc2F)n1/N=C/c1ccc(O)c(O)c1O was read as L3MBTL1 inh 3.55µM*, CtBP-E1A inh inconclusive, MBNL1 CUG block inconclusive, Six1-Eya2 blk -74.5* and Eya2 phos inh -5.1%.
COc1ccc(-n2nc([N+](=O)[O-])c(=NCCC3=CCCCC3)n2O)cc1 was read as L3MBTL1 inh inconclusive, CtBP-E1A inh inconclusive, MBNL1 CUG block inconclusive, CBFb RUNX1 block inconclusive, Six1-Eya2 blk -69.6* and Eya2 phos inh 1.9%.
CCCc1cc(=O)oc2cc(C)cc(OC(C)C(=O)NCc3ccncc3)c12 (stereo not drawn) was read as CtBP-E1A inh 2.5, MBNL1 CUG block 0.3%, Six1-Eya2 blk -3.4 and Eya2 phos inh -9.3%.
`C=CCNC(=S)N/N=C(\C)c1ccccn1` gave CtBP-E1A inh -97.0*, MBNL1 CUG block 22.0%, CBFb RUNX1 block inconclusive, Six1-Eya2 blk -89.5* and Eya2 phos inh 22.3%.
`O=C(c1cc(COc2c(F)cccc2F)on1)N(Cc1ccccc1)CC1CC1` gave CtBP-E1A inh 46.1, MBNL1 CUG block 1.3%, Six1-Eya2 blk 29.5 and Eya2 phos inh -8.3%.
Screening CC1=C/C(=N\Nc2ccccc2[N+](=O)[O-])CC(C)(C)C1 returned L3MBTL1 inh 14.1µM*, CtBP-E1A inh -68.0*, MBNL1 CUG block 16.7%, Six1-Eya2 blk -69.2* and Eya2 phos inh -4.7%.
For O=C(COC(=O)/C=C/c1ccccc1)NC1CCS(=O)(=O)C1 (stereo not drawn) the results were L3MBTL1 inh 0.8%, Six1-Eya2 blk -0.1 and Eya2 phos inh 23.4%.
For COc1ccc(C(=O)Nc2nc3ccccc3[nH]2)cc1S(=O)(=O)N1CCCC1 the results were CtBP-E1A inh -70.3*, MBNL1 CUG block -4.5%, CBFb RUNX1 block -2.0%, Six1-Eya2 blk inconclusive and Eya2 phos inh 5.4%.
Screening O=C(NNC(=O)c1ccccc1O)c1ccc(Cl)c(S(=O)(=O)N2CCCCC2)c1 returned L3MBTL1 inh -9.7%, CtBP-E1A inh -29.6, Six1-Eya2 blk -10.8 and Eya2 phos inh -21.7%.
Screening COC(=O)c1sccc1NC(=O)CC1NCCNC1=O (stereo not drawn) returned MBNL1 CUG block -4.9%, CBFb RUNX1 block 7.3%, Six1-Eya2 blk -1.7 and Eya2 phos inh -5.7%.
`O=c1cc2oc3cc(O)c(O)cc3c(-c3ccccc3[N+](=O)[O-])c-2cc1O` gave MBNL1 CUG block inconclusive, Six1-Eya2 blk -71.1* and Eya2 phos inh -23.7%.
Screening COCCN1CN(S(=O)(=O)c2ccccc2)c2nc3ccccc3nc21 returned L3MBTL1 inh -6.2%, CtBP-E1A inh -2.3, MBNL1 CUG block inconclusive, CBFb RUNX1 block 5.3%, Six1-Eya2 blk -82.2* and Eya2 phos inh 4.9%.
`Cc1ccc(NS(=O)(=O)c2cc([N+](=O)[O-])ccc2NNC(=S)Nc2cccc(Cl)c2)c(C)c1` gave L3MBTL1 inh 25.1µM*, CtBP-E1A inh inconclusive, MBNL1 CUG block 100.6%, CBFb RUNX1 block 2.9%, Six1-Eya2 blk inconclusive and Eya2 phos inh -15.1%.
For O=C(CNC(=O)c1ccccc1F)N/N=C/c1cc(Br)ccc1OC(=O)/C=C/c1ccco1 the results were L3MBTL1 inh inconclusive, CtBP-E1A inh -91.9*, CBFb RUNX1 block inconclusive, Six1-Eya2 blk -89.8* and Eya2 phos inh 1.1%.
Nn1cnnc1N/N=C/c1cc(Br)cc(Br)c1O was read as L3MBTL1 inh -8.3%, CtBP-E1A inh -90.9*, MBNL1 CUG block 3.5%, CBFb RUNX1 block inconclusive, Six1-Eya2 blk -91.8* and Eya2 phos inh 7.1%.
`COc1cnc(-c2ccccn2)nc1Oc1ccccc1Cl` gave L3MBTL1 inh -7.8%, CtBP-E1A inh -2.2, MBNL1 CUG block inconclusive, CBFb RUNX1 block -16.0%, Six1-Eya2 blk 3.2 and Eya2 phos inh -13.6%.
Cc1cccc(-c2nc3ccccc3c(=O)n2NC(=O)/C=C/c2ccc([N+](=O)[O-])cc2)c1 was read as L3MBTL1 inh -22.1%, CtBP-E1A inh -81.0*, MBNL1 CUG block inconclusive, CBFb RUNX1 block -2.5%, Six1-Eya2 blk -8.2 and Eya2 phos inh -1.3%.
For O=C(c1ccccc1)c1nn(-c2ccccc2)c(=O)cc1C(F)(F)F the results were L3MBTL1 inh -4.4%, CtBP-E1A inh -75.4*, MBNL1 CUG block inconclusive, CBFb RUNX1 block 8.1%, Six1-Eya2 blk inconclusive and Eya2 phos inh -13.0%.
Cc1ncc(N=Nc2ccccc2Cl)c(-c2ccccc2)n1 was read as L3MBTL1 inh inconclusive, CtBP-E1A inh -66.1*, MBNL1 CUG block inconclusive, Six1-Eya2 blk -69.3* and Eya2 phos inh 7.4%.
For CC(=O)Nc1cc(-c2cccc(C(=O)NCCN(C)C)c2)cn2c(-c3ccc(C(C)=O)cc3)cnc12 the results were CtBP-E1A inh -11.1 and Six1-Eya2 blk 4.6.
`O=C(N/N=C/c1cc(Cl)cc([N+](=O)[O-])c1O)c1cccc(S(=O)(=O)N2CCOCC2)c1` gave L3MBTL1 inh inconclusive, CtBP-E1A inh -87.2*, Six1-Eya2 blk -90.9* and Eya2 phos inh 5.7%.
`CCN(CC)CCCNc1nc(-c2ccccc2)nc2ccccc12` gave L3MBTL1 inh 1.4%, CtBP-E1A inh 8.1, MBNL1 CUG block 5.4%, CBFb RUNX1 block 0.4%, Six1-Eya2 blk -5.7 and Eya2 phos inh 5.5%.
